The values below come from PubChem BioAssay AID1851 (National Center for Advancing Translational Sciences (NCATS), 2009).

Each structure is given as a SMILES string. About 2,600 (16%) of roughly 16,000 compounds were called active. Roughly 20% stayed inconclusive and do not appear here. Calls come from the whole dose curve; as a rule, active = well fitted curve in the direction sought with a large enough effect; inconclusive = small, poorly fitted or top-dose-only effect, or effect the other way; inactive = no such curve, though single readings can be large or run the other way. These entries were drawn from the full list.
% is set by controls: 0 for no effect and ±100 for the full control effect.

Sequence of Cytochrome P450 2D6 (Homo sapiens) (P10635 whole entry, looked up): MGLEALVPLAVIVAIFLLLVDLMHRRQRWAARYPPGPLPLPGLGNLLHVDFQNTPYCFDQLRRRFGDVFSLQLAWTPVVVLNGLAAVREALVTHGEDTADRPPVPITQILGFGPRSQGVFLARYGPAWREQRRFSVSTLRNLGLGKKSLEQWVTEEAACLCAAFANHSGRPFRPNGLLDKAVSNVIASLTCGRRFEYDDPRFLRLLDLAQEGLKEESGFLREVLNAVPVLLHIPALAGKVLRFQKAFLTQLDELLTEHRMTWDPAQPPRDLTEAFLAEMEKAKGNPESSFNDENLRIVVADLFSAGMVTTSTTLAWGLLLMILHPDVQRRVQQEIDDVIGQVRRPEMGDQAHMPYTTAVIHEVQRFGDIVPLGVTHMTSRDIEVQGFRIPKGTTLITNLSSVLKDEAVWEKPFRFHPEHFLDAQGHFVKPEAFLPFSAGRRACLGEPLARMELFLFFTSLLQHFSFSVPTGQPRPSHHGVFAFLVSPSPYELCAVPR

The assay has as its target Cytochrome P450 2D6 (Homo sapiens) (UniProt P10635). The experiment in a line: Cytochrome panel assay with activity outcomes. Conditions: recombinant CYP, pro-luciferin dealkylation, luminescence, p450-cyp2d6; series mostly up to 57.1 µM.
With `CCOC(=O)N1CCN(C(=O)c2cc(-c3ccc(F)cc3)[nH]c2C)CC1`, the AC50 result was “inactive”.

Regarding `COC(=O)CNC(c1ccccc1Cl)c1cc(Br)ccc1NC(=O)CCN1CCOCC1` (stereo not given), the AC50 entry was “inactive”.

As to `CC(C)NC[C@H](O)c1ccc(NS(C)(=O)=O)cc1`, the AC50 entry was “inactive”.

As to `COc1ncc2nc(C)c(=O)n(-c3ccccc3)c2n1`, the AC50 result is “inactive”.

Turning to `c1ccc2c(CSCc3cccc4ccccc34)cccc2c1`, the activity, negative = inhibition was 9.11% [at 11.4 µM] (inactive).

On to `C[C@H](C[C@H](N)C(=O)O)C(=O)O`, for which the AC50 result was “inactive”.

With `COC(=O)C/C=C1\c2ccccc2[C@H](OC)[C@H]1C`, the activity, negative = inhibition is 5.25% [at 11.4 µM] (inactive).

With `CCN1/C(=C/c2ccc3cccc(C)c3[n+]2CC)Sc2ccccc21`, the AC50 was 0.0708 µM (active).

For the molecule `O=C(c1csnn1)N1CCC2(CCCN(Cc3ccccc3)C2)CC1`, the concentration at half-maximal activity (AC50) is 1.26 µM (active).

Consider `O=C(CSc1nc2ccccc2o1)NC(=O)NCc1ccccc1`, for which the AC50 entry is “inactive”.

Regarding `Cc1cc(-c2ccc(Cl)cc2)oc(=O)c1NC(=O)c1ccccc1`, the AC50 entry is “inactive”.

As to `COc1cccc(C2C3(C#N)C(N)=NC(OC)(OC)C23C#N)c1` (stereo not given), the AC50 result was “inactive”.

Take `C[C@@](N)(Cc1ccc(O)c(O)c1)C(=O)O`: the AC50 result is “inactive”.

Regarding `COc1ccc(-n2ccnc2SCC(=O)Nc2ccc(OC)cc2OC)cc1`, the AC50 entry is “inactive”.

Regarding `O=S1(=O)C=C(SCc2cccc(Cl)c2)Nc2ccccc21`, the AC50 is 12.6 µM (active).

In the case of `CC(C)CN1CC[C@@]2(CCCN(C(=O)c3cc(C(F)(F)F)cc(C(F)(F)F)c3)C2)C1`, the AC50 entry was “inactive”.

In the case of `O=C(Nc1cc(Sc2ccccn2)cc([N+](=O)[O-])c1)c1ccc(Cl)cc1`, the concentration at half-maximal activity (AC50) was 8.91 µM (active).

As to `COc1cccc(C(=O)N2N=C(c3cccc(OC)c3)CC2(O)C(F)(F)F)c1` (stereo not given), the AC50 result was “inactive”.

Consider `COCC(=O)N1CCC2(CC1)CN(C(=O)Nc1cccc(F)c1)C2`, for which the AC50 entry was “inactive”.

Turning to `CCCNC(=O)OC[C@@H]1O[C@H](CCO/N=C(\C)CCN2CCc3nc(CC)c(CC)cc3C2)C=C[C@@H]1Oc1ccc(OC)cc1`, the activity, negative = inhibition was -13.6% [at 11.4 µM] (inactive).

For the molecule `COC(=O)C1CCN(CC(=O)Nc2sc3c(c2C#N)CCC3)CC1`, the half-maximal activity concentration (AC50) was 1.12 µM (active).

Turning to `Cc1ccc(NC(=O)C2CCN(S(=O)(=O)c3c(C)n[nH]c3C)CC2)nc1`, the AC50 result was “inactive”.

With `COc1ccccc1NC(=O)Cn1nnc(-c2ccccc2NC(=O)c2cc3ccccc3oc2=O)n1`, the AC50 entry is “inactive”.

As to `COc1ccc([C@H]2Sc3ccccc3N(CCN(C)C)C(=O)[C@H]2OC(C)=O)cc1`, the AC50 result is “inactive”.

`CC1(C)CC2(CC(c3cccs3)c3cc(Cl)c(O)cc3O2)NC(=S)N1` (stereo not given): the AC50 entry was “inactive”.

As for `COC(=O)C/C=C\[C@@H](C)[C@@H](/C=N\OC[C@@H]1O[C@H](c2ccccc2)C=C[C@@H]1Oc1ccc(OC)cc1)OC`, the activity, negative = inhibition was -17.7% [at 11.4 µM] (inactive).

Turning to `Nc1ccc2c3c(cccc13)C(=O)NC2=O`, the AC50 entry is “inactive”.

Turning to `O=C(O)/C=C\c1c2ccc(=O)c(O)c-2oc2c(O)c(O)ccc12`, the activity, negative = inhibition is -4.81% [at 11.4 µM] (inactive).

For the molecule `Cc1cc(C)n2nc(SCC(=O)N/N=C/c3ccccc3F)nc2n1`, the AC50 entry is “inactive”.

Regarding `CCOC(=O)Cc1csc(NS(=O)(=O)c2ccccc2)n1`, the AC50 entry was “inactive”.

In the case of `Clc1ccc(Sc2cc(N3CCOCC3)nc(-c3ccccc3)n2)cc1`, the AC50 result was “inactive”.

On to `CCC(C)(C)NC(=O)c1ccc2c(c1)N(CC(=O)OC)C(=O)C(C)(C)O2`, for which the AC50 entry was “inactive”.

As to `C=CCn1c(C(C)NC(=O)c2ccccc2)n[nH]c1=S` (stereo not given), the AC50 entry is “inactive”.

On to `Cc1ccc(CSc2nnc(-c3ccncc3)n2CC2CCCO2)cc1` (stereo not given), for which the AC50 result was “inactive”.

On to `NS(=O)(=O)c1ccc(N=Nc2c(O)c(C(=O)O)cc3ccccc23)cc1`, for which the activity, negative = inhibition was 14.9% [at 11.4 µM] (inactive).

In the case of `CCCC1c2c(ccc3ccccc23)Oc2ccc3ccccc3c21`, the activity, negative = inhibition is 4.73% [at 11.4 µM] (inactive).

As for `Clc1ccc(Cl)c(Nc2ccnc(SCc3ccccc3)n2)c1`, the activity, negative = inhibition is -0.772% [at 11.4 µM] (inactive).

In the case of `CCCCNC(=O)C1CCN(Cc2ccccn2)CC1`, the half-maximal activity concentration (AC50) was 8.91 µM (active).

As for `COc1cc(O)c2c(O)c3c(c4c2c1[C@@]1(C4)C(C)=CCCC1(C)C)[C@H](O)[C@@]1(O)CC(=O)C(C(N)=O)=C(O)[C@]1(O)C3=O`, the activity, negative = inhibition was -15.8% [at 11.4 µM] (inactive).

Consider `CC(=O)Nc1ccc(-c2cc(-c3ccc(NC(C)=O)cc3)nc(-c3ccccc3)n2)cc1`, for which the AC50 result was “inactive”.

Take `O=C(Nc1ccc2ccccc2c1)[C@@H]1C[C@H]1[C@@H](NP(=O)(c1ccccc1)c1ccccc1)c1ccccc1`: the AC50 result is “inactive”.

As for `CCCS(=O)(=O)N1CCCC(C(=O)NCCCOC(C)C)C1` (stereo not given), the AC50 result was “inactive”.

In the case of `O=C(O)CSc1cc(-c2ccccc2)nc2ccccc12`, the activity, negative = inhibition was 3.96% [at 11.4 µM] (inactive).

Take `Cc1nc2cnc(N(C)C)nc2n(-c2ccccc2)c1=O`: the AC50 result was “inactive”.

On to `Cn1c(=S)c2[nH]c(SCCCc3ccccc3)nc2n(C)c1=O`, for which the activity, negative = inhibition was -0.099% [at 11.4 µM] (inactive).

For `COc1[nH]c2ccc(F)cc2c1C(=O)OCC1CCN(CCNS(C)(=O)=O)CC1`, the AC50 result was “inactive”.

On to `COCCn1c(=O)c(C)nc2cnc(N(C)C)nc21`, for which the AC50 result is “inactive”.

As to `CC(=O)/C(=C\c1ccccc1F)C(=O)c1ccccc1`, the activity, negative = inhibition was -1.17% [at 11.4 µM] (inactive).

Take `Cc1cccc(-n2cnc(C(=O)NC3CCCCCC3)c2)n1`: the AC50 result is “inactive”.

`O=C(Nc1ccccc1Cl)c1ccn[nH]1`: the AC50 entry is “inactive”.

`COc1ccc(C[C@@](C)(N)C(=O)O)cc1OC`: the activity, negative = inhibition is 1.3% [at 25.6 µM] (inactive).

Regarding `O=C1OCCC1Sc1nnnn1-c1ccccc1` (stereo not given), the AC50 result is “inactive”.

Regarding `Nc1c(N=Nc2cccc(Cl)c2)c(=O)[nH]n1-c1ccccc1`, the AC50 result was “inactive”.

In the case of `O=C=Nc1ccc(Cc2ccc(N=C=O)cc2)cc1` (tested in a mixture with another compound), the activity, negative = inhibition was 6.78% [at 11.4 µM] (inactive).

Regarding `COc1cc2c(cc1OC)/C(=C/C(=O)N1CCOCC1)NC(C)(C)C2`, the AC50 was 2.82 µM (active).

Take `c1csc(CNc2ccnc(-c3ccc4c(c3)OCO4)n2)c1`: the AC50 was 0.501 µM (active).

Regarding `O=C(c1ccc(Cl)cc1)N1CCN(c2cc(=O)[nH]nc2-c2ccccc2)CC1`, the AC50 result was “inactive”.

Turning to `CCCN(CCc1ccccc1)[C@H]1CCc2c(O)cccc2C1`, the AC50 was 0.501 µM (active).

On to `Cc1ccc(SCc2ccc(C(=O)NCc3ccncc3)cc2)cc1`, for which the AC50 is 0.0447 µM (active).

For the molecule `Cc1cc(-c2ccccc2)[nH]c(=O)c1S(=O)(=O)c1ccc(Cl)cc1`, the AC50 result was “inactive”.

On to `COc1ccc2nc(/N=C\N(C)C)sc2c1`, for which the AC50 result was “inactive”.

As for `COc1ccccc1-c1c(C(F)(F)F)oc2cc(OC(=O)c3cccc([N+](=O)[O-])c3C)ccc2c1=O`, the AC50 result is “inactive”.

For `CC(=O)Nc1ccc(S(=O)(=O)NC(CC(=O)NCCCN2CCOCC2)C(C)C)cc1` (stereo not given), the AC50 result was “inactive”.

In the case of `CCCCn1c(SCc2c(C)noc2C)nc2cc(S(N)(=O)=O)ccc21`, the AC50 entry was “inactive”.

For the molecule `CCCNC(=S)Nc1ccc(Br)cc1`, the AC50 entry was “inactive”.

On to `O=C1C2CCCN2c2ccc(S(=O)(=O)N3CCOCC3)cc2N1Cc1cccc(C(F)(F)F)c1` (stereo not given), for which the AC50 entry is “inactive”.

Regarding `CS(=O)(=O)c1ccccc1-c1nc(-c2cc(C(F)(F)F)cc(C(F)(F)F)c2)no1`, the AC50 result was “inactive”.

`O=C(O)NCc1ccccc1` (tested in a mixture with another compound): the AC50 was 3.98 µM (active).

For the molecule `Cc1ccc(C(N)=Nc2ccccc2)cc1`, the AC50 is 3.16 µM (active).

With `C[C@@H](CNC(N)=O)NC(N)=O`, the activity, negative = inhibition was -3.67% [at 11.4 µM] (inactive).

Take `COc1ccc(CCN2C(=O)C(O)=C(C(=O)c3ccco3)C2c2cccs2)cc1OC` (stereo not given): the AC50 result is “inactive”.

For `COc1ccc(-c2cnnn2-c2ccc(NC(=O)c3ccco3)cc2)cc1OC`, the half-maximal activity concentration (AC50) was 10 µM (active).

Take `CC(=O)Nc1nc2ccccc2n1Cc1ccccc1`: the AC50 entry was “inactive”.

Turning to `O=Nc1c(-c2c(O)[nH]c3ccccc23)[nH]c2ccccc12`, the AC50 result is “inactive”.

Consider `CO/N=C(\C(=O)N[C@@H]1C(=O)N2C(C(=O)O)=C(COC(N)=O)CS[C@@H]12)c1ccco1`, for which the AC50 result is “inactive”.

Turning to `CCCCCCCCN[C@@H](C)[C@H](O)c1ccc(SC(C)C)cc1`, the AC50 was 1 µM (active).

Take `Cc1cccc(-c2nnc(SCc3ccccc3)o2)c1`: the AC50 result is “inactive”.

Turning to `C#CCCCO/N=C1/C[C@@H](O)[C@@H](O)[C@@H]2[C@@H]3C(=O)N([C@@H](C)c4ccccc4)C(=O)[C@H]3CC[C@H]12`, the activity, negative = inhibition is 12% [at 11.4 µM] (inactive).

For the molecule `Cc1ccc(-c2nnc(-c3ccc4ccccc4c3)o2)cc1`, the activity, negative = inhibition was 3.58% [at 11.4 µM] (inactive).

Turning to `CN1CCc2c(c3ccccc3n2C)C1`, the half-maximal activity concentration (AC50) was 12.6 µM (active).

Consider `CCCCN1CCC(COC(=O)c2cc(Cl)c(N)c3c2OCCO3)CC1`, for which the concentration at half-maximal activity (AC50) is 1.26 µM (active).

For the molecule `Cc1cc2nnc(SCCCCN3C(=O)c4ccccc4C3=O)n2c2ccccc12`, the AC50 result is “inactive”.

Consider `CN(C)c1ccc(-c2nc(N(C)Cc3ccco3)c3ccccc3n2)cc1`, for which the half-maximal activity concentration (AC50) was 12.6 µM (active).

Regarding `O=c1[nH][nH]c(=S)c(=O)[nH]1`, the activity, negative = inhibition is 0.16% [at 11.4 µM] (inactive).

With `O=C(N/C(=C/c1ccco1)C(=O)N1CCCCCC1)c1cccs1`, the AC50 result was “inactive”.

Regarding `NS(=O)(=O)c1ccc(CNC(=O)/C=C/c2c(Cl)cccc2Cl)cc1`, the AC50 entry was “inactive”.

For `CCN(CC)C(=O)CSc1nnc(-c2cc3ccccc3cc2O)n1CC`, the AC50 result was “inactive”.

Regarding `COc1ccc(/C=C(/NC(C)=O)C(=O)O)cc1`, the AC50 entry is “inactive”.

For `COc1ccc(C(=O)Nc2ccc(C(=O)OCC(=O)c3ccccc3)cc2)cc1`, the AC50 result was “inactive”.

Turning to `COc1cc2c(cc1OC)C(C(=O)Nc1ccccn1)C(c1cccnc1)N(C)C2=O` (stereo not given), the AC50 entry is “inactive”.

Take `O=C(O)C[C@H]1OCC=C2C[N@@+]3([O-])CC[C@]45c6ccccc6N[C@@H]4[C@@H]1[C@H]2C[C@H]53`: the activity, negative = inhibition was 9.02% [at 11.4 µM] (inactive).

As for `Cc1ccc(S(=O)(=O)NCc2ccccc2)cc1`, the AC50 entry was “inactive”.

Turning to `O=C1c2cccnc2C(=O)N1Cc1ccc(F)cc1`, the AC50 entry was “inactive”.

As to `CN(c1ccc(C(=O)NC2CC3CCC2C3)cc1)S(C)(=O)=O` (stereo not given), the AC50 entry was “inactive”.

Take `O=C(Nc1ccc2ccccc2c1)[C@H]1C[C@@H]1[C@H](NP(=O)(c1ccccc1)c1ccccc1)c1ccccc1`: the AC50 entry is “inactive”.

Consider `O=C(NC1CCCCC1)C(c1cccs1)N(Cc1cccs1)C(=O)c1ccco1` (stereo not given), for which the concentration at half-maximal activity (AC50) was 17.8 µM (active).

Consider `Cc1[nH]n(C(C)(C)C)c(=O)c1Sc1ccccc1`, for which the AC50 result was “inactive”.

Consider `CC(C)(C)NC[C@H](O)COc1cccc2c1CCCC2=O`, for which the AC50 result is “inactive”.

Take `CCCCCCN(CCCCCC)C(=O)Cc1c(-c2ccc(Cl)cc2)[nH]c2ccc(Cl)cc12`: the AC50 entry is “inactive”.

Consider `Cc1cccc(CS(=O)(=O)Cc2ccc(C(=O)NCc3ccco3)o2)c1`, for which the AC50 entry was “inactive”.
